From PubChem BioAssay
Active and inactive are the calls of the source. Unless noted, no rule for the calls is given here.

Assays:
[1] = system: XIP peptide (Xip251-270) binding; test: small-molecule binders of XIP peptide, primary screen, biochemical, small-molecule microarray, fluorescence 635/667 nm, 0.1 µg/mL protein (AID 1182); details: fluorescent protein binding, 635 nm, higher = more signal, called active from +8 up or from −8 down
[2] = system: XIP peptide (Xip251-270); test: small-molecule binders of XIP peptide, primary screen, biochemical, small-molecule microarray, fluorescence 635/667 nm, 0.5 µg/mL protein (AID 1183); details: small-molecule microarray binding, fluorescence 635 nm; higher = more signal
[3] = Plasmodium falciparum growth inhibition, primary screen, strain 3D7, DAPI fluorescence, 100 nL (AID 1184);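 also: parasites grown inside human red blood cells in medium with human serum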; details: P. falciparum 3D7 growth, 3 d, higher = more signal
[4] = biological target: Homeobox protein Hox-A13 (Mus musculus) (UniProt Q62424); test: inhibitors of HoxA13-DNA binding, primary screen, biochemical, fluorescence polarization, labeled oligonucleotide (AID 1185); details: 15 min, higher = more signal, called active from +8 up or from −8 down
[5] = inhibitors of hydroxyurea-induced Chk1 phosphorylation, primary screen, imaging, HeLa, phospho-Chk1 antibody, percent positive cells (AID 1186); details: hydroxyurea-induced phospho-Chk1 immunofluorescence imaging, higher = more signal
[6] = inhibitors of hydroxyurea-induced Chk1 phosphorylation, primary screen, imaging, HeLa, phospho-Chk1 nuclear intensity (AID 1187); details: hydroxyurea-induced phospho-Chk1 immunofluorescence imaging, higher = more signal

Sequence of Homeobox protein Hox-A13 (Mus musculus) (Q62424 whole entry, looked up): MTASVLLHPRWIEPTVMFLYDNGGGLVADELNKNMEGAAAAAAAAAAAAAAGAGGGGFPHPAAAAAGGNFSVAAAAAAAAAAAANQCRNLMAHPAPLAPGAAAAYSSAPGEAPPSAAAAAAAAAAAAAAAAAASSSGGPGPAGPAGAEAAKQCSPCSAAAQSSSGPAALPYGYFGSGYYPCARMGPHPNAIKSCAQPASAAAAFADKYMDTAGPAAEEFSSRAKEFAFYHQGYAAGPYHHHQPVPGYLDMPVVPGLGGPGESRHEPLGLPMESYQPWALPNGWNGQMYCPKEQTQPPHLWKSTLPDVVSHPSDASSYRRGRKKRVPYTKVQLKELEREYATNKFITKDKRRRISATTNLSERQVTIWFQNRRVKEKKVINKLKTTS

| Compound | composite z-score [1] | composite z-score [2] | z-score [3] | z-score [4] | z-score [5] | z-score [6] |
| --- | --- | --- | --- | --- | --- | --- |
| COCCCNC(=O)[C@]1(Cc2ccccc2CN=[N+]=[N-])N=C(c2ccc(OCCCO)cc2)O[C@@H]1c1ccccc1CN=[N+]=[N-] | 0.22 (inactive) | 0.744 | -2.48 | -2.43 (inactive) | -0.0731 (inactive) | -0.303 (inactive) |
| COCCCNC(=O)[C@@H]1c2ccccc2C(=O)N(Cc2cc(F)cc(C(F)(F)F)c2)[C@H]1c1ccc(CO)cc1 | -0.0408 (inactive) | -0.0784 | -0.288 | -2.79 (inactive) | 0.0176 (inactive) | -0.299 (inactive) |
| C=C(COC)/C(=C/C[C@@H](OC(=O)c1ccncc1)c1cccc(OCCO)c1)c1cc(C(=O)OC)ccc1OC | 0.658 (inactive) | 0.657 | -2.38 | -4.58 (inactive) | 0.0182 (inactive) | 0.527 (inactive) |
| COC(=O)[C@]1(Cc2ccccc2N=[N+]=[N-])N=C(c2ccc(OCCCO)cc2)O[C@@H]1c1ccccc1 | 0.857 (inactive) | 0.797 | -1.44 | -2.09 (inactive) | -0.88 (inactive) | -1.26 (inactive) |
| C=C[C@H](C)[C@H](OC(=O)Nc1ccc(SC)cc1)c1ccc(O)c2ccccc12 | 0.273 (inactive) | 0.151 | -0.243 | -5.27 (inactive) | -0.08 (inactive) | -0.437 (inactive) |
| COC(=O)[C@@]1(Cc2ccc(OC)cc2)[C@H]2c3cc(C(=O)N(C)C)n(Cc4cc(F)c(F)c(F)c4)c3C[C@H]2CN1C(=O)c1ccccc1 | 0.0306 (inactive) | 0.577 | -1.81 | -1.93 (inactive) | 0.102 (inactive) | -0.186 (inactive) |
| COCC1=C([C@H](O)CCc2ccccc2)[C@H](CO)[C@@H]2C(=O)N(C)C(=O)[C@@H]2C1 | -0.328 (inactive) | 0.104 | -0.119 | -6.06 (inactive) | -0.32 (inactive) | -0.523 (inactive) |
| NC(=O)NCC#Cc1ccc2c(c1)[C@]1(C(=O)N2)[C@H](c2ccc(OCCO)cc2)N2[C@H](c3ccccc3)[C@H](c3ccccc3)OC(=O)[C@H]2[C@@H]1C(=O)N1CCN(c2ncccn2)CC1 | 0.0244 (inactive) | 0.353 | 0.149 | 0.314 (inactive) | 0.432 (inactive) | 1.09 (inactive) |
| CCCNC(=O)[C@@H]1c2ccccc2C(=O)N(CC23CC4CC(CC(C4)C2)C3)[C@H]1c1ccc(CO)cc1 | 1.67 (inactive) | 0.773 | -2.3 | -4.87 (inactive) | 0.118 (inactive) | 0.0519 (inactive) |
| CCC[C@@H]1C[C@@]1(CCC)[C@@H](NC(=O)c1cccs1)c1ccc(Cl)cc1 | -0.0569 (inactive) | 0.0455 | -0.76 | -1.93 (inactive) | -0.248 (inactive) | -0.143 (inactive) |
| COCCOC(=O)N1C(=O)[C@@]2(c3cc(C#CCNC(N)=O)ccc31)[C@H](C(N)=O)[C@H]1C(=O)O[C@H](c3ccccc3)[C@H](c3ccccc3)N1[C@@H]2c1ccc(OCCO)cc1 | -0.0439 (inactive) | 0.549 | 0.101 | -2.08 (inactive) | 0.358 (inactive) | 0.489 (inactive) |
| COCCOC(=O)N1C(=O)[C@@]2(c3cc(C#CCCO)ccc31)[C@H](c1ccc(OCCO)cc1)N1[C@H](c3ccccc3)[C@H](c3ccccc3)OC(=O)[C@H]1[C@@H]2C(=O)N1CCc2cc(OC)c(OC)cc2C1 | 0.311 (inactive) | 0.736 | -1.87 | 2.71 (inactive) | -0.209 (inactive) | 0.0256 (inactive) |
| C[N+](C)(C)CCCCCCNC(=O)[C@H]1C[C@H]2C(=O)N3CCC[C@H]3C(=O)N2[C@H]1c1cccc(OCCO)c1 | 0.883 (inactive) | 0.713 | 0.14 | -3.94 (inactive) | 0.372 (inactive) | 0.182 (inactive) |
